Laboratory results reported in ChEMBL document CHEMBL3988442, “University of Dundee, Small-Polar-MMV Screening Library” (2021).
For some assays here: Entries with a potency or affinity are not part of this list.

Assays:
Design in all cases: scale not given: direction of the effect not stated beside the values
[1] = target: Protein translocase subunit SecA (Escherichia coli (strain K12)) (UniProt P10408); experiment: Assay to Identify E. coli SecA ATPase Inhibitors; type: functional; settings: 30 µM
[2] = target: T1, Ubiquitin-activating enzyme e1, putative (Leishmania donovani (strain BPK282A1)) (UniProt E9BSI1); experiment: Leishmania donovani Ubiquitin Activating Enzyme (LdE1); type: functional; settings: 30 µM
T1 sequence (whole entry): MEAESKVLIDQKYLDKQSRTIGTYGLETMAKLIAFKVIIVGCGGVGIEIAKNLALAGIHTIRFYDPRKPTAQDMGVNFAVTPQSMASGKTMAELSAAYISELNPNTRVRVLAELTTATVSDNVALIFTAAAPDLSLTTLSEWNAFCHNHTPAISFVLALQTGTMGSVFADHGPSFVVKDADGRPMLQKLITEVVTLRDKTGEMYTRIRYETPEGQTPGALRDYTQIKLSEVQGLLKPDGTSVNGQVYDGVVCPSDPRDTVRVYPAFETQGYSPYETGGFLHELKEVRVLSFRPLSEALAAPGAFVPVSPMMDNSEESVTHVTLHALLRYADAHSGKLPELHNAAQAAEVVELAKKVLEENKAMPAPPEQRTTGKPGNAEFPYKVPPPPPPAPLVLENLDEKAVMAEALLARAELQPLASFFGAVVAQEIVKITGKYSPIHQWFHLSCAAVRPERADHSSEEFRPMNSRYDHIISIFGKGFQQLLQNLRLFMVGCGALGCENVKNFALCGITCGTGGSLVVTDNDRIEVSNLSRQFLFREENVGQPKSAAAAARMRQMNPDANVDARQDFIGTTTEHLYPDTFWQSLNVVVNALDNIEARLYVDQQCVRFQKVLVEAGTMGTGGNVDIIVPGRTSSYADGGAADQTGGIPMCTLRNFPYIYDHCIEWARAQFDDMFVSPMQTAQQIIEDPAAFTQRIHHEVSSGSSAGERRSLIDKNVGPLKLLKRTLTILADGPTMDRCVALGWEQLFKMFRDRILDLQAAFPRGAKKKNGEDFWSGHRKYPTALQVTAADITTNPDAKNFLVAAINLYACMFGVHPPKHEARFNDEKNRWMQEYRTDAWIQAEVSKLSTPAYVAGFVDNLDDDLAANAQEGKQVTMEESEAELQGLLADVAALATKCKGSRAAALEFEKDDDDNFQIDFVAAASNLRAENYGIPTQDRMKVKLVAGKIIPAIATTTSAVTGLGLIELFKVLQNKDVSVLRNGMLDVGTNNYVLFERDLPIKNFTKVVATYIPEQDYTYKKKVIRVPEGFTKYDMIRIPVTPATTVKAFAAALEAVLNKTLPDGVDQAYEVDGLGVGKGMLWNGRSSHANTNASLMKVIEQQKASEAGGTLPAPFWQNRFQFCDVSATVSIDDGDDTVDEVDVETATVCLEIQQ

[3] = target: AMP-activated protein kinase, AMPK (Homo sapiens) (UniProt P54646+O43741+P54619+Q9UGJ0+Q9Y478+Q13131+Q9UGI9); experiment: AMP-dependent Kinase enzyme assay. An in vitro enzyme assay that detects ADP turnover that is directly proportional to AMPK activity. This uses naive AMPK that is activated during the assay with MK-8722; type: functional; settings: 30 µM
[4] = target: Sialic acid-binding Ig-like lectin 9 (Homo sapiens) (UniProt Q9Y336); experiment: Hs-Siglec9 ALPHAscreen SOP 20170721; settings: 10 µM
Trypanosoma cruzi = experiment: Trypanosoma cruzi phosphomannomutase and mannose-1-phosphate guanylyltransferase assay; type: functional; settings: 10 µM
[5] = target: T2, Arginase-2, mitochondrial (Homo sapiens) (UniProt P78540); experiment: in vitro enzyme assay to detect the production of urea directly proportional to the activity of Arginase II; type: functional; settings: 33.3 µM; further: in the data most compounds retested in dose-response had high values
T2 sequence (whole entry): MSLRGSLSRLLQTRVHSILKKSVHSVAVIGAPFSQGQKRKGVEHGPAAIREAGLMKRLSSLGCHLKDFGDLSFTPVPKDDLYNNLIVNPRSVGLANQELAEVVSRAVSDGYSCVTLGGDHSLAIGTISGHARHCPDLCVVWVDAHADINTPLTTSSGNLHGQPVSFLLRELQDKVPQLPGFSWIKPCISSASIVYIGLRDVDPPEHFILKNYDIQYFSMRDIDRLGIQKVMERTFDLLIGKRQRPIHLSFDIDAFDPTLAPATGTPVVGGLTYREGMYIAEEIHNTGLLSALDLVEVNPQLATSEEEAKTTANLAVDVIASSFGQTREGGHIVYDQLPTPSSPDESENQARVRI

[6] = target: T3, Proteasome subunit beta (Trypanosoma cruzi) (UniProt O96673); experiment: Trypanosoma cruzi proteasome chymotrypsin-like activity (TcProtChymo) assay.; further: in the data most compounds retested in dose-response had high values; type: functional; settings: 9.37 µM
T3 sequence (whole entry): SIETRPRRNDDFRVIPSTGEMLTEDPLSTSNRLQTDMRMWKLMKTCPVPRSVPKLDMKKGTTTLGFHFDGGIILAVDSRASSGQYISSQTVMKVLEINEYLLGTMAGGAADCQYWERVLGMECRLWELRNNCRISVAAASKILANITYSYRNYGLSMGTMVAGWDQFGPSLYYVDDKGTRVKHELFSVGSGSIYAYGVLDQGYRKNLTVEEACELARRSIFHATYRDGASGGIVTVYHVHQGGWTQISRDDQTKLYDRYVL

Homo sapiens = organism: Homo sapiens; experiment: To identify inhibition of the IFN signalling (Jak-Stat) pathway via expression of an eGFP reporter gene under the control of an IFN-stimulated response element (ISRE) containing MxA promoter.; type: functional; settings: 30 µM
[7] = target: T4, Tyrosyl-tRNA synthetase, putative (Trypanosoma cruzi (strain CL Brener)) (UniProt Q4DSP6); experiment: Trypanosoma cruzi tyrosyl tRNA synthetase (TcYRS) _High Tyrosine SOP; type: functional; settings: 30 µM; further: in the data most compounds retested in dose-response had high values
T4 sequence (whole entry): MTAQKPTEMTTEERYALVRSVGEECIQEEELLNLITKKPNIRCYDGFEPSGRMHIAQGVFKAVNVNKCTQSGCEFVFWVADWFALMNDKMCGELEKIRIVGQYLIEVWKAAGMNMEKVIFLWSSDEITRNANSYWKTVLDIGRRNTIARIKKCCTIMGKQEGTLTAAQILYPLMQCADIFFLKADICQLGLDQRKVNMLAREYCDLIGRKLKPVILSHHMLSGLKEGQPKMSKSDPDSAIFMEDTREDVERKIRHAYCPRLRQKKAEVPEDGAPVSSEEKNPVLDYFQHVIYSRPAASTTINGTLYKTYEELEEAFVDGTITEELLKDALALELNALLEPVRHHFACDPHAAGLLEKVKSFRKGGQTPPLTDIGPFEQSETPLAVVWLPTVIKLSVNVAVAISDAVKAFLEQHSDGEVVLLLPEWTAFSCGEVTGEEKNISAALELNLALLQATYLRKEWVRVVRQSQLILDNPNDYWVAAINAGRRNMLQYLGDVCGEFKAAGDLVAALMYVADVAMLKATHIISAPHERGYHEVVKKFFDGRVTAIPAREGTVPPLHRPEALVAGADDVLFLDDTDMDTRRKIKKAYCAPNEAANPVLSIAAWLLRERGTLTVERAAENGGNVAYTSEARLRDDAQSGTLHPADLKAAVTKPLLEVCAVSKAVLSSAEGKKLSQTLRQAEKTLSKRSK

[8] = target: T4, Tyrosyl-tRNA synthetase, putative (Trypanosoma cruzi (strain CL Brener)); experiment: Trypanosoma cruzi tyrosyl tRNA synthetase (TcYRS) SOP; type: functional; settings: 30 µM
[9] = target: Chromo domain-containing protein 1 (Saccharomyces cerevisiae (strain ATCC 204508 / S288c) (Baker's yeast)) (UniProt P32657); experiment: ScCHD-1 Enzyme Inhibition Assay; type: functional; settings: 30 µM; further: in the data most compounds retested in dose-response had high values
Sequence of Chromo domain-containing protein 1 (Saccharomyces cerevisiae (strain ATCC 204508 / S288c) (Baker's yeast)) (P32657 whole entry, the tested form may be a part): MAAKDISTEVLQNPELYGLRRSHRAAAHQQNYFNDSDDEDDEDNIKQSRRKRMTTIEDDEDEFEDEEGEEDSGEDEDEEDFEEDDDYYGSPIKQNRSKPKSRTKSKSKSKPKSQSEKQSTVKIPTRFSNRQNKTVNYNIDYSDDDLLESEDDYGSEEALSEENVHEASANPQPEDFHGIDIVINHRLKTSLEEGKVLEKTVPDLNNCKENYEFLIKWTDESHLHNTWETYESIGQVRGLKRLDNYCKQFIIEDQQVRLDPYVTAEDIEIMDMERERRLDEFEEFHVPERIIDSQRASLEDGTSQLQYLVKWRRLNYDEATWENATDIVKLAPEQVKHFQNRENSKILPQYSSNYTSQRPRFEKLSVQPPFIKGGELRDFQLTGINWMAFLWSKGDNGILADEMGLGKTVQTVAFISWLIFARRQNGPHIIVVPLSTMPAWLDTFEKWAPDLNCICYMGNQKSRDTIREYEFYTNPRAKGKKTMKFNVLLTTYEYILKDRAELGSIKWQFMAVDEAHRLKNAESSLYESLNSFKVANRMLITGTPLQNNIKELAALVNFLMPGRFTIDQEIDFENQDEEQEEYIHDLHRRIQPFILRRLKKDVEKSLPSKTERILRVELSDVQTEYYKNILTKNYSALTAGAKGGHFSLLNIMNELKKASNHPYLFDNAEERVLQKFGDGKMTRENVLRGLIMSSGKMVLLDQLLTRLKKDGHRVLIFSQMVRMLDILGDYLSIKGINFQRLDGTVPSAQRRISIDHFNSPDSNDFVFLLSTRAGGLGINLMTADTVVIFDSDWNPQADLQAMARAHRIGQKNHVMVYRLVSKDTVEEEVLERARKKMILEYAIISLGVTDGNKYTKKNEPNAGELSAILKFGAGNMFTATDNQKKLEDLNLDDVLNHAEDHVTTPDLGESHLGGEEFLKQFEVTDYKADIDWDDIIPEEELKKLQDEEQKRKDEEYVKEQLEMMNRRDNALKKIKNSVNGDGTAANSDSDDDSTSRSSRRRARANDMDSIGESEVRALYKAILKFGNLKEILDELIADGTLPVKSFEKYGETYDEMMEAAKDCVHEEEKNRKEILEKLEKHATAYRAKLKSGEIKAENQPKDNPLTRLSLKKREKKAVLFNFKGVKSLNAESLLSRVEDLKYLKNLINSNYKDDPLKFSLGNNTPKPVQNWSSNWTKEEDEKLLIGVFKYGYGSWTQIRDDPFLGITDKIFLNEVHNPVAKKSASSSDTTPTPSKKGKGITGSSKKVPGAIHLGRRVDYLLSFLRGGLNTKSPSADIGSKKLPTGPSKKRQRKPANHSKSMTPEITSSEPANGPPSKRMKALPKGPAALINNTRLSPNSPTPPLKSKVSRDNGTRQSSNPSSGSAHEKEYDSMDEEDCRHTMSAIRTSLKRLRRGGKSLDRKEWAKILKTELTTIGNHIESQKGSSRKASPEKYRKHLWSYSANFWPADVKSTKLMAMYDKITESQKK

Sequence of Protein translocase subunit SecA (Escherichia coli (strain K12)) (P10408 whole entry): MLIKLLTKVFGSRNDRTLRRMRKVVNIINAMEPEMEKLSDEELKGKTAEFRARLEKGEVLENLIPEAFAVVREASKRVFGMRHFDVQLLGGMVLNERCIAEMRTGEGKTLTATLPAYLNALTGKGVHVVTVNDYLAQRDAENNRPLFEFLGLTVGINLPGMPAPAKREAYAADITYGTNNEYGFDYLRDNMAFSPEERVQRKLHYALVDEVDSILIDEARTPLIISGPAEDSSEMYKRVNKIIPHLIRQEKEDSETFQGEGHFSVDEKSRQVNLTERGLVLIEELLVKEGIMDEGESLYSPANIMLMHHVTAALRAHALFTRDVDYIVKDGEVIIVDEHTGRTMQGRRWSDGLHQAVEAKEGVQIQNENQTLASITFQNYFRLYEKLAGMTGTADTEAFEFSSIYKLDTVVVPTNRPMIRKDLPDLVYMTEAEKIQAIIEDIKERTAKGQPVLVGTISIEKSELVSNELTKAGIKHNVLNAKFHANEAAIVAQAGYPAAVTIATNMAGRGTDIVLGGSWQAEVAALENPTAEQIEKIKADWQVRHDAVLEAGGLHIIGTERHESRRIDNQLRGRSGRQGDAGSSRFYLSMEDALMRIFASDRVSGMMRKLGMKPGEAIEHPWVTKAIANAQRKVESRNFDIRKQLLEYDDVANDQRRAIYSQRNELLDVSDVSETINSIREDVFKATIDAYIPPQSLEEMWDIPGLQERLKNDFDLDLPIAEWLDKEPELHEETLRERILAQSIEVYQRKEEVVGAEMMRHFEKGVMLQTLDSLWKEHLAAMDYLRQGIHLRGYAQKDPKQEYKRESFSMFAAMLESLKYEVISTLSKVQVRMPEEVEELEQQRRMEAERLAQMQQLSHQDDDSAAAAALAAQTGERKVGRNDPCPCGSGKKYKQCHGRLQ
Sequence of Sialic acid-binding Ig-like lectin 9 (Homo sapiens) (Q9Y336 whole entry): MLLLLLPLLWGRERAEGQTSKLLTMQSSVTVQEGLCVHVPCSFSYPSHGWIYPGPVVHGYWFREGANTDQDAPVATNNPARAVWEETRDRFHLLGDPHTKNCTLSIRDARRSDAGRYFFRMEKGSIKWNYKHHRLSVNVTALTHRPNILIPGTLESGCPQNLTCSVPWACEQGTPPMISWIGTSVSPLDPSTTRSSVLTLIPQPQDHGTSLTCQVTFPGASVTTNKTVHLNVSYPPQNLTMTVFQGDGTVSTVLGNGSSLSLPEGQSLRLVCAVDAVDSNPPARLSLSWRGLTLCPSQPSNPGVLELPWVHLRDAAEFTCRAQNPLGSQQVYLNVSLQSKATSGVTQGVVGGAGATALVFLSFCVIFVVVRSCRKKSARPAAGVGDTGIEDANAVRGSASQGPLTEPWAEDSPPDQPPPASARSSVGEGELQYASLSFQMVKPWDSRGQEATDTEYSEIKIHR

SMILES	Percent Effect [1]	Percent Effect [2]	Percent Effect [3]	Percent Effect [4]	Percent Effect (Trypanosoma cruzi)	Percent Effect [5]	Percent Effect [6]	Percent Effect (Homo sapiens)	Percent Effect [7]	Percent Effect [8]	Percent Effect [9]
CN(C)c1nccc(N2CCO[C@H]3CN(CC4CCOCC4)C[C@H]32)n1	1.86%	11%	-5.46%	12.4%	4.37%	-3.59%	10.5%	30.6%	4.17%	18.5%	-7.93%
O=C(NC1CCCN(c2ncccn2)C1)c1ccoc1 (configuration not stated)	-3.61%	23.7%	-4.63%	-9.78%	-0.487%	2.37%	8.34%	8.15%	3.19%	15.6%	-9.61%
Cc1cc(CN(C)C(=O)c2cc3c([nH]c2=O)CCCC3=O)no1	-5.46%	5.41%	-1.63%	-1.13%	-7.52%	5.73%	-5.57%	18%	0.99%	6.1%	-0.0983%
Cc1nc(CN2CCCn3c(nc(Cn4ccnc4)cc3=O)C2)cs1	-3.95%	12%	7.35%	0.752%	-0.393%	1.23%	5.36%	-26.2%	-1.06%	0%	-4.76%
Cc1ccc(-c2nc(CN3CCOC(c4ccccc4)C3)cs2)o1 (configuration not stated)	0.984%	-24.3%	-0.197%	6.73%	2.7%	3.81%	12.6%	-17.4%	3.7%	0%	17.1%
Cc1ccc(C)c(NC(=O)c2n[nH]c(-n3cnnc3)n2)c1	-1.59%	6.67%	0.649%	8.26%	2.75%	-2.64%	9.24%	18.5%	6.35%	10.3%	-4%
CN(C)CCN1CCO[C@@H]2CN(C(=O)c3cccs3)CC[C@@H]2C1	-2.95%	10.8%	3.88%	2.08%	-1.27%	-1.59%	20.3%	5.44%	1.08%	12.8%	-1.74%
COCCN1CCN(CCCS(=O)(=O)c2ccccc2)CC1C (configuration not stated)	-1.14%	-5.41%	-5.83%	0.945%	6.22%	0.554%	4.13%	-19.8%	4.95%	1.22%	-0.0339%
Cc1ccccc1CSCCn1nc2ccccn2c1=O	-1.42%	15.6%	7.92%	-4.64%	-2.06%	4%	10.9%	18.9%	4.76%	18.8%	-32.9%
Cc1nn(C)c(N2CCOCC2)c1CNCc1nccs1	-3.96%	7.89%	-1.27%	5.34%	9.4%	4.21%	9.86%	3.23%	3.43%	17.1%	-6.95%
CC1=Nc2c(c(=O)[nH]n2C2CCOCC2)C(c2cccc(Br)c2)S1 (configuration not stated)	-5.02%	12%	-9.43%	-0.93%	1.97%	82.6%	14.1%	30.4%	9.52%	20.5%	-11.4%
COc1ccc(C(=O)N(C)Cc2nnc3ccccn23)c(OC)c1	-4.19%	-5.2%	1.07%	4.72%	2.06%	-1.47%	12.5%	-2.12%	2.86%	14.1%	-15.8%
CN(C)CCn1c(=O)oc2ccc(NC(=O)c3cc(Cl)c[nH]3)cc21	-3.23%	2.67%	0.098%	6.1%	-3.41%	4.17%	13.6%	10.7%	19.1%	21%	-7.97%
Nc1cc2c(nn1)CCN(C(=O)CC1CCCC1)C2	-3.9%	10.1%	-4.63%	16.5%	-3.12%	-0.38%	-0.246%	-1.92%	7.39%	13.9%	-5.84%
O=C(c1cnco1)N1C[C@@H]2CC[C@H](Oc3ccccc3F)[C@@H]2C1	-8.63%	-6.76%	3.39%	-7.43%	-3.16%	-2.09%	3.74%	25.5%	-4.3%	-9.09%	-6.6%
Cc1ccc(C(=O)N2C[C@@H]3COC[C@]3(COc3cccnc3)C2)cn1	1.3%	18.9%	0.636%	-16.3%	1.07%	7.33%	13.3%	30.2%	4.32%	7.69%	4.76%
CC(C)c1ccc(OCn2ccc(C(=O)N3CCCC3)n2)cc1	-3.25%	10.4%	1.81%	12.1%	6.2%	-81.4%	12.5%	52.2%	3.23%	8.64%	-6.24%
Cc1nccn1CC1CCCN1S(=O)(=O)Cc1ccccc1 (configuration not stated)	-4.51%	5.06%	2.14%	4.66%	3.49%	1.9%	-0.573%	-9.27%	2.46%	3.8%	-0.456%
COC(=O)C(C)(C)NC(=O)C1CC(=O)N(C)C1 (configuration not stated)	-1.38%	-2.74%	-4.39%	9.64%	2.78%	-0.798%	3.17%	-3.68%	-1.04%	8.64%	4.14%
O=C(NCC1CC1)[C@H]1C[C@H]2OCC[C@H]2N(CCc2ccccc2)C1	-3.05%	2.7%	0.431%	-3.87%	-5.96%	-1.59%	16.4%	0.915%	2.16%	5.13%	-1.91%
COC[C@@H]1CC[C@H]2[C@H](CCN2C(=O)c2ccncc2F)O1	-5.45%	2.7%	-0.0287%	17.9%	2.05%	2.73%	-4.21%	-15.4%	5.38%	13.6%	-2.68%
Cc1ccc(CN2CC3(CCN(C(=O)c4cscn4)C3)C2)s1	1.32%	0%	1.31%	11.8%	-2.98%	3.19%	9.85%	-1.49%	7.29%	-1.24%	-1.23%
